Assay results published in PubChem BioAssay AID602428 (Sanford-Burnham Center for Chemical Genomics, 2012).
About 980 (39%) of roughly 2,500 compounds were called active. The list is a sample of the results. Unmarked numbers belong to inactive results.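 The calls were made as follows: active = mean inhibition at 5 µM reaching about 45% (limit read from the data); inactive = the rest.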

Assay: blockers of Gli reporter signaling – single concentration, luciferase luminescence, Sufu-KO-LIGHT cells, confirmation (AID 602428);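 also: plate controls were DMSO-treated cells for no effect and wells lacking cells for full effect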
Conditions: at 5 µM, stronger effect = higher value

SMILES	inhibition
COc1cc(C(=O)OC(C)C(=O)NCC2CCCCC2)cc(NC(=O)c2ccco2)c1OC (stereo not drawn)	13.1%
CCn1c(SCc2ccccc2)nc2cc(OC)c(OC)cc2c1=O	25.4%
CN(C)CCN(C(=O)C1CCCCC1)c1nc2cc3c(cc2s1)OCO3	14.1%
CN1C(CC(=O)Nc2ccc(Br)cc2)c2ccccc2CC1(C)C (stereo not drawn)	11.3%
CCN(CC)CCNC(=O)c1ccc(NC(=O)c2cc(-c3ccncc3)nc3ccccc23)cc1	23%
CC(C)OCC(O)CN1CCN(C(c2ccccc2)c2ccccc2)CC1 (stereo not drawn)	10.4%
C=CCOC(=O)C1=C[C@@H](c2ccc3c(c2)OCO3)C[C@@H](OCCCCO)O1	28.9%
O=C(Nc1nc2ccc([N+](=O)[O-])cc2s1)c1ccc(S(=O)(=O)N2CCCc3ccccc32)cc1	82.2% (active)
C=CCn1c(SCC(=O)CC(=O)OCC)nc2cc(C(=O)N3CCC(C(N)=O)CC3)ccc2c1=O	20.4%
O=C(C[C@H]1C/C=C\C[C@@H](NC(=O)OCC2c3ccccc3-c3ccccc32)C(=O)O[C@@H](c2ccccc2)CNC1=O)N[C@H](CO)Cc1ccccc1	57.2% (active)
Cc1ccsc1C(=O)OCC(=O)c1cc(C)n(CC2CCCO2)c1C (stereo not drawn)	85.5% (active)
O=C1/C(=C/c2ccc(F)cc2)SC(=S)N1NS(=O)(=O)c1ccccc1	15.2%
COC(=O)Cc1[nH]n(-c2nc3ccccc3s2)c(=O)c1C(C)=Nc1ccc(OC)cc1	91.5% (active)
O=C1C=C(c2ccnc3cc(Cl)ccc23)C[C@@H](c2ccc3c(c2)OCO3)C1	61% (active)
CCCOc1ccccc1C1CC(=O)Nc2cc3c(cc21)OCO3 (stereo not drawn)	52.9% (active)
CC(C)(CNC(=O)c1ccc(Cl)c(S(=O)(=O)N2CCc3ccccc3C2)c1)N1CCOCC1	22.8%
c1ccc(-n2nnnc2N2CCOCC2)cc1	6.89%
O=C(O)c1ccc(N/N=C/c2ccc3ncccc3c2)cc1	61.1% (active)
NC(N)=Nc1nc(-c2ccccc2)c2cc(Cl)ccc2n1	31.6%
Cc1ccc(S(=O)(=O)N(Cc2cc3ccccc3[nH]c2=O)CC2CCCO2)cc1 (stereo not drawn)	21.7%
CN(c1ccc2nc3ccccc3c(=O)n2n1)C1CCCCC1	79.3% (active)
COc1ccc(/C=N/N=C2/C(=O)Nc3ccccc32)cc1O	21.9%
COc1ccc(NC(=O)[C@H](NC(=O)[C@@H]2Cc3ccccc3CN2)c2ccccc2)cc1	17.9%
CCOc1cccc(/C=N/NC(=S)NCCN2CCOCC2)c1O	24.5%

SMILES	inhibition
COc1ccc(NS(=O)(=O)c2ccc(N3CCN(CCO)CC3)c([N+](=O)[O-])c2)cc1	45.5% (active)
Cc1cc(C(=O)CSc2nc(N)cc(=O)[nH]2)c(C)n1-c1cccc(F)c1	55.4% (active)
CCc1c(C)[nH]c(=S)c(C#N)c1C	25.3%
O=C(Nc1cc2c3c(c1)C1CCCC1CN3CC1CCCC21)c1ccc([N+](=O)[O-])cc1 (stereo not drawn)	79% (active)
Cc1cc([N+](=O)[O-])c(-c2ccc(/C=N/n3cnnc3)o2)cc1Cl	15.1%
CCCC1=Nc2cc(C(=O)NCc3ccco3)ccc2Sc2ccccc21	31.8%
CC1(C)CC(=O)c2c(n(S(=O)(=O)c3ccccc3)c3ccc(NS(=O)(=O)c4ccccc4)cc23)C1	19.1%
O=C(Nc1ccnn1C1CCN(C/C=C/c2ccc(F)cc2)CC1)C1CCCC1	21.9%
O=c1c2ccccc2nc2n1C(CSCc1cccc(C(F)(F)F)c1)CS2 (stereo not drawn)	67.6% (active)
CC(=O)c1c(C)[nH]c(C(=O)OCC(=O)Nc2sc3c(c2C#N)CCCC3)c1C	59% (active)
C/C(=N\NC(=O)Cc1ccc(Cl)cc1)c1ccccn1	86.9% (active)
CN(NC(=O)c1ccccc1F)c1nc(C(F)(F)F)nc2ccccc12	36.6%
CC(C)Oc1ccc(CN2CCC(n3nccc3NC(=O)c3cccnc3)CC2)cc1	23.4%
CCOc1ccc(-n2c(O)c(/C=N/Nc3nc(C)cc(C)n3)c3ccccc3c2=O)cc1	78.3% (active)
O=[N+]([O-])c1ccc(N2CCN(CC(O)COc3ccccc3)CC2)cc1 (stereo not drawn)	27.5%
COc1ccccc1/C=C/CN1CCC(CO)(Cc2ccccc2)CC1	12.3%
CC1(C)CC2CC(C)(CN2c2ncnc3ccc(Br)cc23)C1 (stereo not drawn)	41.5%
COc1ccc(OC)c(/C=N/NC(=O)c2ccc[n+](CC(=O)c3ccccc3)c2)c1	13.3%
COc1ccccc1CCNC(=O)C(=O)NCCC1CCCCN1S(=O)(=O)c1cccs1 (stereo not drawn)	48.8% (active)
CCCc1nc(N)nc2c1C(=O)CC(C)(C)C2	16.9%
O=C(O)CCCn1cc(NC(=O)COc2cccc(Cl)c2)cn1	12.9%
O=C(NC1CCN(C(=S)Nc2ccc(Cl)cc2)CC1)C1CCCCC1	10.8%
N#CC(C#N)=CN=c1ccn(Cc2ccc(Cl)cc2Cl)cc1	50.9% (active)
O=C(Nc1cccc(S(=O)(=O)Nc2ccc(Cl)cc2)c1)c1ccc2c(c1)OCCO2	37.7%

SMILES	inhibition
COc1ccc(Cn2c(-c3ccc(Cl)cc3)c[n+]3ccccc23)cc1	63.2% (active)
CC1(C)Cc2ccccc2/C(=C/C(=O)c2ccccc2)N1	27.6%
Cc1cccc2nc(CSc3nc4[nH]ncc4c(=O)n3-c3cccc(Cl)c3)cc(=O)n12	64.1% (active)
NS(=O)(=O)c1ccc(CCNC(=O)CCCn2c(SCC(=O)N3CCCC3)nc3ccsc3c2=O)cc1	8.32%
Cc1cccc(NS(=O)(=O)c2ccc(-c3cnc(C4CC4)o3)cc2)c1	36.7%
CC(C)(C)c1ccc(Oc2ccc(N)cc2)cc1	80.1% (active)
CN(C)C(CNC(=O)Cc1ccc([N+](=O)[O-])cc1)c1ccccc1 (stereo not drawn)	16.5%
COc1ccc(C(=O)NC2CCCc3c2cnn3-c2cccc(C)c2C)c(OC)n1 (stereo not drawn)	51.3% (active)
Cc1ccccc1C(=O)NC(=S)Nc1ccc(N2CCN(C(=O)c3ccccc3)CC2)cc1	64.5% (active)
CCCOc1ccc(Cc2c(Cl)nc(SC)nc2NC)cc1	60.5% (active)
COc1ccc2c(C)cc3nnnn3c2c1	17.3%
CCCCNc1nc2c(c(=O)n(C)c(=O)n2C)n1Cc1cccc(OC)c1	72.5% (active)
Cc1ccc(C)c(S(=O)(=O)N2CCN(c3ncnc4sccc34)CC2)c1	54% (active)
CCN(CCO)C(=S)Nc1cc(C(=O)OC)ccc1C(=O)OC	21.2%
CCc1ccc(C2C(C#N)=C(N)N(N3CCOCC3)C3=C2C(=O)CC(C)(C)C3)s1 (stereo not drawn)	7.97%
COCCn1c(CN2CCC(Cc3ccccc3)CC2)nc2c1c(=O)n(C)c(=O)n2C	58.7% (active)
COC(=O)c1ccc(CSc2nnc(N)s2)o1	37.1%
CN(C)c1cc[n+](Cc2ccccc2)cc1	53% (active)
Nc1ccc(C(=O)N2CCN(S(=O)(=O)c3ccc(Cl)cc3)CC2)cc1[N+](=O)[O-]	17.8%
CC1CC2=C(CC1/C=N/NC(N)=S)C(C)(C)CCC2 (stereo not drawn)	49.3% (active)
CCOC(=O)c1cnc(-n2nc(C)cc2C)nc1NNc1cc(C)nc(-c2ccccc2)n1	53.6% (active)
CCOC(=O)c1cnc(Nc2nc3ccccc3o2)nc1CSC(=S)N1CCCCC1	35.3%
CC(=O)/C(=N\Nc1ccc(Cl)cc1Cl)Sc1cccc2cccnc12	57.7% (active)
O=C(CN1C(=O)c2ccccc2S1(=O)=O)N1CCc2ccccc21	57.7% (active)

SMILES	inhibition
Cc1ccc(S(=O)(=O)N2C[C@@H]3CCCC[C@@H]3[C@@H](C)[C@H]2c2cn(Cc3ccccc3)c3ccc(F)cc23)cc1	83.6% (active)
COc1ccc2nc(SCC(=O)Nc3c(C)cc(C)cc3C)[nH]c2c1	23.1%
Cn1c(=O)c2c(nc(NCCc3ccccc3)n2Cc2ccccc2)n(C)c1=O	57.1% (active)
COc1ccccc1CNC(=O)C1CCN(c2nc3ccccc3o2)CC1	25.9%
CSc1ncccc1C(=O)Nc1nc2ccc(F)cc2s1	79.4% (active)
COc1cccc2cc(C(N)=O)/c(=N\NC(=O)c3ccccc3)oc12	23.9%
Cc1cc(C)c(SCCc2ccncc2)c(C)c1	27%
Cc1ccc(S(=O)(=O)NC(C)C(=O)Nc2ccccc2C(=O)N2CCCC2)cc1 (stereo not drawn)	14.3%
CCOC(=O)c1ccc(NC(=O)Cn2cnc3cc(C)c(C)cc32)cc1	76.1% (active)
COc1ccc(NS(=O)(=O)c2ccc(NC(C)=O)cc2)cc1OC	51.5% (active)
COc1ccc(Cc2nnc(N/N=C/c3ccccc3O)[nH]c2=O)cc1OC	73.7% (active)
Brc1c(CSc2nncc3ccccc23)nc2ccccn12	12.7%
Cc1nonc1C1CCCN1C(=O)c1cc(COc2cccc(C(F)(F)F)c2)on1 (stereo not drawn)	26.7%
COC(=O)c1ccccc1NC(=O)C1(S(=O)(=O)c2ccc(Cl)cc2)CC1	15.8%
Cc1cc(NC(=O)c2cccc(N3C(=O)CCC3=O)c2)no1	20.1%
Cc1ccc(-c2nc3c(cnn3-c3ccccc3)c(=O)o2)cc1	38.2%
CNc1ccc(SC#N)cc1	13.2%
O=C(CN1CCN(S(=O)(=O)c2cc(Cl)ccc2Cl)CC1)c1ccc(O)c(O)c1	22.3%
Cc1ccc(NC(=O)CN(C)CC(=O)Nc2cccc(F)c2)cc1[N+](=O)[O-]	67.8% (active)
Cc1c(Cl)c([N+](=O)[O-])nn1Cc1ccc(C(=O)N/N=C\c2cc(Cl)ccc2O)o1	57.9% (active)
COc1ccc(OC)c(Cc2cnc3nc(N)nc(N)c3c2C)c1	51.4% (active)
